Assay results published in PubChem BioAssay AID1117319 (Southern Research Institute, 2015).
“And” between values parts separate entries of the source, which are not always exact repeats. Identical values can stand only once. Among all 260,000 compounds or so, about 1,500 (0.58%) were called active. About 5% were inconclusive and are not listed.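 The calls were made as follows: active = inhibition above a set limit at one or more doses, reproduced on every date tested; inconclusive = results disagree between test dates, or hit never tested in dose response; inactive = the rest.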 These entries were drawn from the full list. Results with a measured potency or affinity are listed apart.

The compounds below were run against Virion infectivity factor (Human immunodeficiency virus type 1 group M subtype B (isolate BH10)) + Virion infectivity factor (Human immunodeficiency virus type 1 group M subtype B (isolate BRU/LAI)) + Virion infectivity factor (Human immunodeficiency virus type 1 group M subtype B (isolate PCV12)) + Virion infectivity factor (Human immunodeficiency virus type 1 group M subtype B (isolate HXB2)) + DNA dC->dU-editing enzyme APOBEC-3G (Homo sapiens) (UniProt P69720+P69721+P69722+P69723+Q9HC16) (assay: HIV-1 Vif–A3G interaction blockers – biochemical, TR-FRET, GST-Vif 1-94, biotin-A3G peptide, dose response retest, primary screen (AID 1117319;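 also: Vif residues 1-94 fused to GST binding biotinylated APOBEC3G peptide 110-148; 0% = full assay without inhibitor and 100% = GST in place of GST-Vif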)). Conditions: TR-FRET GST-Vif / biotin-A3G peptide binding; active compounds read high.

inhibition, inactive:
COC(=O)[C@]1(C)N[C@H](CN(C)S(=O)(=O)c2ccc(C(C)(C)C)cc2)[C@@H]2C(=O)N(C)C(=O)[C@@H]21 3.98%
Cc1ccc(/C=C2\SC(=S)N(C3CCS(=O)(=O)C3)C2=O)o1 (centres undefined) -0.73%
O=C1/C(=C/c2cccs2)SC(=S)N1C1CCS(=O)(=O)C1 (centres undefined) 0.42%
Cc1ccc(C(=O)N/C(=C/c2ccco2)C(=O)NC2CCS(=O)(=O)C2)cc1 (centres undefined) -1.97%
O=C1/C(=C/c2ccccc2)SC(=S)N1C1CCS(=O)(=O)C1 (centres undefined) -6.69%
Cc1cc(C)n(/N=C/c2ccco2)c(=O)c1C#N 11.3%
Cc1ccc(/C=C2\SC(=S)N(C3CCS(=O)(=O)C3)C2=O)cc1 (centres undefined) 6.18%
CC1c2ccccc2N(NC(=O)Cc2ccccc2)C1C (centres undefined) 1.5%
CC(=O)c1ccc(N2CCN(C(=O)c3ccc(OCc4c(C)noc4C)cc3)CC2)cc1 -23.2%
CCn1c(SCC(=O)NNC(=O)Cc2ccccc2)nnc1-c1ccccc1 6.74%
CNc1ccc(OC)cc1-n1cnc(-c2ccc([N+](=O)[O-])cc2)c1 -2.92%
O=C(NCc1ccccn1)/C(=N/O)c1ccccc1 1.42%
O=C(NCc1ccccn1)C(=O)NCc1ccccn1 5.11%
Cn1nc(C(C)(C)C)cc1C(=O)NCc1ccc2c(c1)OCO2 5.42%
O=C(O)c1cccc(-n2cccc2/C=C2/NC(=O)N(c3ccc(Cl)cc3)C2=O)c1 -7.27%
O=C1N/C(=C/c2cccn2-c2ccccc2)C(=O)N1Cc1ccccc1F 0%
N#CC(C#N)=Cc1cccn1-c1ccc(S(N)(=O)=O)cc1 -2.79%
O=C(O)c1ccc(COc2ccccc2/C=C2/NC(=O)N(c3cccc(Cl)c3)C2=O)cc1 32.2%
O=C(O)c1ccc(COc2ccc3ccccc3c2/C=C2/NC(=O)N(c3ccccc3)C2=O)cc1 24.9%
Cc1c(C(=O)O)cccc1-c1ccc(/C=C2/NC(=O)N(c3ccccc3)C2=O)o1 18.3%
N#C/C(=C/c1cccn1-c1cccc(C(=O)O)c1)c1ccc(F)cc1 0.42%
O=C(O)c1cc(-c2ccc(/C=C3\NC(=O)N(c4ccccc4)C3=O)o2)ccc1Cl 25.2%
Cn1c(C(=O)NCc2cccs2)cc2oc3ccccc3c21 2.73%
O=C(NC1(C(F)(F)F)NC(=O)N(CC2CCCCC2)C1=O)c1ccco1 (centres undefined) 9.27%
CCN(C(=O)c1cn(C)c(=O)c2ccccc12)c1ccccc1F -11.6%
Cn1cc(CCNCc2cn[nH]c2-c2ccc(-c3ccccc3)cc2)cn1 -3.24%
CC(C)Cc1cc(C(=O)O)c2ccccc2n1 5.6%
CCn1c(Cc2ccccc2)nnc1SCC(=O)Nc1ccc(C)cc1 -8.39%
CC(C)c1ccc(NC(=O)Cc2cn(C)c3ccccc23)cc1 4.75%
CCc1ccccc1NC(=O)Cc1cn(C)c2ccccc12 -13.9%
Cc1ccc(-c2nnn(CC(=O)N(c3ccccc3)C(C(=O)NC3CCCC3)c3ccco3)n2)o1 (centres undefined) -1.78% and -5.18%
Cc1ccc(N(C(=O)Cn2nnc(-c3ccc(C)o3)n2)C(C(=O)NC2CCCC2)c2ccco2)cc1 (centres undefined) 1.99% and -5.57%
COCCN(Cc1ccc(C)c(Br)c1)C(=O)Cn1cnc(S(=O)(=O)N2CCCC2)c1 27.4%
CN(C)C(CNC(=O)c1ccccc1C(F)(F)F)c1ccco1 (centres undefined) 19%
CC(C)CCNC(=O)c1cccnc1Sc1ccccc1 -0.39%
Cc1ccc(C(C)C)cc1OCCCCN1CCCC1 -6.06%
Cc1ccc(S(=O)(=O)NC(=O)Nc2c(C)cccc2C)cc1 -2.09%
CCOC(=O)/C=C1\SCC(=O)N1CC(=O)NC(C)c1ccccc1 (centres undefined) -4.1%
CCOC(=O)/C=C1\SCC(=O)N1CC(=O)NC(C)C 0.13%
O=C(CSc1nc2ccccc2n1Cc1ccccc1)N/N=C/c1ccccc1C(=O)O -4.24%
C=CCC[C@H](Cc1ccc(F)cc1)C(=O)OC[C@@H](C)NC(=O)[C@H](CC=C)CC(=O)N(CCO)Cc1ccccc1 0.83%
COc1ccc(OC)c(Nc2nc(C3CC3)nc3c2nnn3Cc2ccccc2)c1 -2.66%
COc1ccc(OC)c(-c2csc(NC(=O)c3ccc(OCC4CCCO4)cc3)n2)c1 (centres undefined) 6.81%
C=CCNC(=O)C1COc2ccccc2O1 (centres undefined) -12.5%
COc1ccccc1N1CCN(C(=O)c2coc(=O)c(Br)c2)CC1 27.6%
O=C(NC(=S)N1CCCc2ccccc21)c1ccc(Cl)cc1 -35.9%
O=C(c1cccc(Br)c1)N1CCCc2ccccc21 4.68%
O=C(c1ccccc1)N1CCCc2ccccc21 16.3%
O=C(c1ccc(=O)[nH]c1)N1CCCc2ccccc21 0.97%
O=C(c1coc(=O)c(Br)c1)N1CCOCC1 24.5%
O=C(c1ccc(Br)cc1)N1CCCc2ccccc21 4.85%
O=C(NC(=S)N1CCCc2ccccc21)c1ccc(Br)cc1 -10.8%
CSC1=C(C#N)C(c2sccc2C)CC(=O)N1 (centres undefined) -3.4%
C[C@@H]1CCC[C@H](C)N1Cc1nc(Cc2ccccc2Cl)no1 -1.65%
Oc1cccc(/C=N/n2c(C3CCCCC3)n[nH]c2=S)c1 2.47%
CC(=O)c1c(C)[nH]c(C(=O)CSc2ccc(F)cc2)c1C 29.5%
CCOC(=O)N1CCN(C(=O)C2CCCCC2)CC1 -1.05%
CCOc1ccsc1C(=O)OC 5.88%
CC1(C)CC(=O)C(C=NCCO)=C(O)C1 -1.68%
O=C(CNC(=O)c1ccc(Cl)cc1)OCN1C(=O)c2ccccc2C1=O -9.8%
CCC(C)(C)n1nnnc1C(c1ccc2ncccc2c1)N1CCCCCC1 (centres undefined) 2.63%
CCC(C)(C)n1nnnc1C(c1ccc2ncccc2c1)N1CCN(c2nc3ccccc3s2)CC1 (centres undefined) -9.25% and 0.75%
CCOC(=O)C(=O)NC(C)c1ccccc1 (centres undefined) 1.23%
N#CC(C#N)=C1C(=O)N(CCN2CCOCC2)c2ccccc21 19.1%
COc1ccc(CCNCc2ccc(OCc3ccc(Cl)nc3)c(OC)c2)cc1OC 5.39%
COc1cc(CNCCc2ccccc2)ccc1OCc1ccc(Cl)nc1 2.97%
CCOc1cccc2sc(N(CCCN(C)C)C(=O)c3ccc(S(=O)(=O)N4CCCCCC4)cc3)nc12 -5.19%
O=C(Nc1ccc(NS(=O)(=O)c2ccccc2)cc1)c1ccccc1Cl 9.4%
CCc1ccccc1NC(=O)Nc1ccc2c(c1)OCO2 -3.87%
Cn1cccc1C(=O)NC(=O)COC(=O)C12CC3CC(CC(O)(C3)C1)C2 9.63%
Cn1cccc1C(=O)NC(=O)COC(=O)CC12CC3CC(CC(C3)C1)C2 -0.55%
COc1ccc(Br)cc1/C=N/NC(=O)c1cccnc1 4.05%
O=C(O)CN1C(=O)/C(=C/C=C/c2ccccc2)SC1=S 5.16%
O=C(O)C(Cc1ccccc1)N1C(=O)/C(=C/c2cccs2)SC1=S (centres undefined) 24.3%
O=C(O)CCN1C(=O)/C(=C\c2ccc(-c3nc4ccccc4s3)o2)SC1=S 32.3%
O=C(O)C(Cc1ccccc1)N1C(=O)/C(=C/c2ccccc2)SC1=S (centres undefined) -5.34%
O=C(O)CCN1C(=O)/C(=C/c2ccc(-c3nc4ccccc4s3)o2)SC1=S 1.36%
CCC(C(=O)O)N1C(=O)/C(=C/C(C)=C/c2ccccc2)SC1=S (centres undefined) -2.68%
CCOc1cc(C2NC(=O)NC(C)=C2C(=O)OCc2ccccc2)ccc1O (centres undefined) 0.18%
CCOC(=O)N1CCN(Cc2nc3c(c(=O)[nH]c(=O)n3C)n2Cc2ccccc2C)CC1 23.6%
O=C(CNC(=O)c1ccccc1)Nc1ccsc1C(=O)O -11.3%
COc1ccc(Cc2noc(CN3CCNC(=O)CC3)n2)cc1OC 3.31%
O=c1c2nnn(Cc3ccccc3)c2ncn1C/C=C/c1ccccc1 -0.52%
CC(=O)c1ccc2c3c(ccc([N+](=O)[O-])c13)CC2 -4.85%
Nc1ccc2c3c(ccc([N+](=O)[O-])c13)CC2 -1.18%
Cc1nnc(SCCn2c(N3CCCCC3)nc3c2c(=O)[nH]c(=O)n3C)s1 0.62%
CCOc1ccccc1CNC(=O)Cn1c(=O)oc2ccccc21 72.4%
COc1ccccc1CNC(=O)CCn1c(=O)oc2ccccc21 0.68%
O=C(Nc1ccccc1N1CCOCC1)c1ccc2c(c1)OCCO2 -3.74%
CC(OC(=O)/C=C/c1ccc2ccccc2n1)C(=O)N(C)c1ccccc1 (centres undefined) 1.44%
Cc1ccc(Cn2nnnc2CN2CCC(O)(c3ccccc3F)CC2)cc1 20%
CCCCCCCCS(=O)CCC(=O)O (centres undefined) 11.3%
CCCCCCCCCCCCC(=O)CCCCC(=O)O -6.1%
O=C1CC(N2CCN(c3ccc(C(=O)c4ccc(F)cc4)cc3)CC2)C(=O)N1 (centres undefined) 28.2%
